# Source: PubChem (The Scripps Research Institute Molecular Screening Center)
# UHRF1 MBD2 ctr = UHRF1 methyl-DNA binding inhibition; Q96T88; UHRF1 binding to methylated oligo, TR-FRET; actives 0.75% (n = 370,000); inhibition, % at 4.4 µM; in the data active = inhibition above about 21%;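 note: UHRF1 SRA domain binding a hemimethylated CpG hairpin DNA probe; 0% = median of test compound wells and 100% = reference inhibitor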
# Target sequence (Q96T88 whole entry, looked up, the tested form may be a part): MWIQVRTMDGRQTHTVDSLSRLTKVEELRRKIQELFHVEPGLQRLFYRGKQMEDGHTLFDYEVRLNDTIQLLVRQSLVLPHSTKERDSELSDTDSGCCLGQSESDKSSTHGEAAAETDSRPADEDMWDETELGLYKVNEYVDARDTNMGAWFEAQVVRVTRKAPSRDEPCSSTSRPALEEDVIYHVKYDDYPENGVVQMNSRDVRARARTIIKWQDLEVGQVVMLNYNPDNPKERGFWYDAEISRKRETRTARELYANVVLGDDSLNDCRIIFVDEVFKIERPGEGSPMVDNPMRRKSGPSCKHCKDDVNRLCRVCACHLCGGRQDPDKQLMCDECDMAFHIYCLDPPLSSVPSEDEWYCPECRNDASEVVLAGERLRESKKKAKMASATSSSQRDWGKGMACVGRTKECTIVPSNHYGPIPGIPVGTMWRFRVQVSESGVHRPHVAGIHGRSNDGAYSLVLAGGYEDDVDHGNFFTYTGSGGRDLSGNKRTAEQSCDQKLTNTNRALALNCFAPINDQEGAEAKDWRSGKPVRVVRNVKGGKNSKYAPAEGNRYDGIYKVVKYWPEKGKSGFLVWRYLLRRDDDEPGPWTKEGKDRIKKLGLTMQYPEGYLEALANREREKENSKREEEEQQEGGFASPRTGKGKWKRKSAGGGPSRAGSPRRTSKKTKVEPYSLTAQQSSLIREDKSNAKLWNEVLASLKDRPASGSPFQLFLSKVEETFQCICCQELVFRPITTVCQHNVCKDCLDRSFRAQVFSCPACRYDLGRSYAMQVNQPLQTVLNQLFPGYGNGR
# LEDGF integ inh = blocks HIV-1 LEDGF/p75-dependent DNA integration | TR-FRET IN-LEDGF/p75 DNA integration, Eu/Cy5 | inhibition, % at 3.7 µM | actives 0.64% (n = 370,000);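 active = inhibition above the screen-wide mean plus 3 SD, cut at about 13% in these data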;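 note: signal is the Cy5 over europium emission ratio at 671 and 618 nm; 0% = plate median of compound wells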
# TCR-CD3 inh = human TCR-CD3 binding inhibition | actives 0.37% (n = 360,000) | AID 651800 | TAMRA-labeled TCR probe fluorescence, biochemical | inhibition, % at 9.4 µM;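 note: recombinant mutant TCR 2C K166C tagged with TAMRA read by polarization; 0% = receptor in buffer alone and 100% = receptor with positive control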
# MBD2 DNA inh = inhibitors of human MBD2 binding to methylated oligonucleotide; Q9UBB5; TR-FRET; actives 0.31% (n = 370,000); inhibition, % at 4.4 µM; in the data active = inhibition above about 13%
# Rin1 Abl inh = inhibitors of human Rin1-Abl protein interaction; P00519+Q13671; TR-FRET Rin1/Abl binding, biochemical; inhibition, % at 7.35 µM; actives 0.4% (n = 360,000); AID 588664; in the data active = inhibition above about 5%, passing the limit was not always enough
# BSA TAMRA ctr = counter-screen for TCR-CD3 interaction inhibitors: BSA probe | AID 652035 | shares compounds with TCR-CD3 inh | TAMRA-labeled BSA probe fluorescence counterscreen | inhibition, % at 9.4 µM | actives 10% (n = 1,200); in the data active = inhibition above about 23%;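 note: 0% = buffer low control and 100% = reference high control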
# TCR-CD3 inh conf = confirmation of human TCR-CD3 interaction inhibitors; shares compounds with TCR-CD3 inh; TAMRA-labeled TCR probe fluorescence binding assay; inhibition, % at 9.4 µM; actives 48% (n = 1,200); AID 652036
# An asterisk follows results filed as active; . = not tested or not shown. Compounds with a hit are over-represented: about 2% of the library has one in this group of screens. Cut-off read from the data, not from the text of the source, unless noted: active = inhibition above about 19%; inactive = the rest.
SMILES,UHRF1 MBD2 ctr,LEDGF integ inh,TCR-CD3 inh,MBD2 DNA inh,Rin1 Abl inh,BSA TAMRA ctr,TCR-CD3 inh conf
CCN(CC)c1ccc(NC(=O)C2CC(=O)N(Cc3ccccc3)C2)cc1 (stereo not drawn),-4,2,11,0,-3,.,.
Cc1ccc(OCCCC(=O)NC2CCCCC2)cc1,-5,5,0,-1,-1,.,.
O=C(N[C@@H](Cc1ccc(O)cc1)C(=O)O)c1ccncc1,2,3,0,-1,3,.,.
NC(=O)CC(NC(=O)Cc1ccc(Cl)cc1)c1ccc(NCCOc2ccccc2)c([N+](=O)[O-])c1 (stereo not drawn),0,0,-4,3,-4,.,.
Cc1cc(C)n(-c2ncc3c(n2)N(CCO)CCOC3=O)n1,-1,-2,-5,2,0,.,.
COc1ccc(NC(C)C(=O)Nc2cccc(S(=O)(=O)N3CCOCC3)c2)cc1OC (stereo not drawn),-1,1,0,-3,0,.,.
CCC(=O)Nc1ccc(/C(C)=N/NC(=O)c2c(-c3ccccc3Cl)noc2C)cc1,-2,0,21*,-1,1,-1,1
CCCSc1nc2c(c(=O)[nH]c(=O)n2C)n1Cc1ccccc1,1,-2,8,-5,0,.,.
Oc1c(N=Nc2ccc(F)cc2)ccc2ccccc12,1,-6,-9,0,1,.,.
Cc1ccc(-c2nc3c(C)cc(Br)cn3c2Cc2ccsc2)cc1,18,1,23*,4,3,18,19
COc1ccccc1NS(=O)(=O)c1cc(NC(=O)c2ccc(Cl)nc2)ccc1Cl,0,-3,23*,0,1,11,16
O=C(CC12CC3CC(CC(C3)C1)C2)N1CCOCC1,7,1,-7,3,6,.,.
Cc1ccc(NC(=S)NNc2ccc(C(=O)O)cc2[N+](=O)[O-])cc1C,-1,0,28*,3,-1,-4,15
CCC1=NN(C(=O)c2cccc([N+](=O)[O-])c2)C(O)(c2ccc(C)cc2)C1 (stereo not drawn),1,-2,30*,1,-1,-8,28*
CCN(CC)c1ccc(/C=c2\sc3nc4ccccc4n3c2=O)c(O)c1,-12,0,28*,-5,-6,28*,21*
COc1ccccc1NS(=O)(=O)c1cccc(NC(=O)Nc2cccc(Cl)c2)c1,-1,-1,36*,-4,-2,8,14
Oc1ccccc1C=NC1=NN(c2cccc(C(F)(F)F)c2)CC1,-1,-2,-4,4,-1,.,.
C=C(C)c1cccc(C(C)(C)NC(=O)NNC(=O)c2ccccc2O)c1,0,-2,31*,-4,2,-17,15
COCc1c(C(=O)N/N=C/c2ccncc2)nnn1-c1nonc1N,1,3,-5,7,-1,.,.
Cc1cc2oc3ccc(NCCCn4ccnc4)cc3c(=O)c2cc1C,2,0,35*,-5,-5,1,20*
COc1cc([N+](=O)[O-])cc(/C=N/NC(=O)c2ccc(NC(=O)c3ccc(C)cc3)cc2)c1O,3,-1,27*,-1,4,-5,45*
O=C(O)/C=C\C(=O)Nc1ccc(N2CCN(c3ccc(Cl)cc3)CC2)cc1,-7,4,21*,-8,3,11,8
CC1CCN(C(=O)c2ccc3c(c2)OCCO3)CC1,-3,4,1,0,-1,.,.
CC1CN(CC(=O)Nc2nc3ccccc3s2)CC(C)O1 (stereo not drawn),-1,1,9,-1,-3,.,.
O=C(Cc1ccccc1)N/N=C/c1cc(Br)cc(Br)c1O,-2,-2,23*,2,-1,-7,25*
Cn1c(SCC(=O)c2ccc(O)c(O)c2)nnc1-c1cccs1,5,-4,23*,-3,-2,-12,17
COc1ccc(C(=O)NC(=S)NNC(=O)c2ccc(O)cc2)cc1[N+](=O)[O-],0,-2,28*,2,1,-2,28*
